Measured values taken from the supplement of paper PMC6279402.
Structures can show the parent of a compound that is named as a salt. ± gives the standard deviation of the averaged measurements.

Test system: A549
Assay: relative viability (normalised to negative control = 1, bortezomib = 0) (fraction); higher = less cytotoxic
Details: inflammatory serum-free RHB-A with cytokines + LPS, 5 d + 24 h CellTiter-Blue
[1] = compound 30 nM, GSK126 pretreatment: 5 uM GSK126
[2] = compound 30 nM, GSK126 pretreatment: none (vehicle)
[3] = compound 300 nM, GSK126 pretreatment: 5 uM GSK126
[4] = compound 300 nM, GSK126 pretreatment: none (vehicle)

Structure (SMILES)	relative viability [1]	relative viability [2]	relative viability [3]	relative viability [4]
NC(=O)c1ccc(N(C(N)=O)c2c(F)cccc2F)nc1-c1ccc(F)cc1F	0.914 ± 0.11	0.873 ± 0.059	1.09 ± 0.055	0.995 ± 0.11
CNC(=O)c1ccccc1Sc1ccc2c(/C=C/c3ccccn3)n[nH]c2c1	0.898 ± 0.013	0.875 ± 0.039	0.835 ± 0.13	0.891 ± 0.063
CC(C)CC(=O)Nc1n[nH]c2c1CN(C(=O)C1CCN(C)CC1)C2(C)C	0.84 ± 0.097	0.829 ± 0.069	0.761 ± 0.077	0.787 ± 0.033
CCS(=O)(=O)Nc1ccc2[nH]c(O)c(C(=Nc3ccc(CN4CCCCC4)cc3)c3ccccc3)c2c1 [Hesperadin]	0.652 ± 0.13	0.598 ± 0.063	0.336 ± 0.019	0.331 ± 0.022
CNNCc1ccc(C(=O)NC(C)C)cc1 [Procarbazine hydrochloride; Procarbazine]	0.962 ± 0.15	0.915 ± 0.14	0.997 ± 0.12	0.967 ± 0.06
c1cncc(CN2CCC(n3ncc4c(N5CCOCC5)nc(-c5ccc6[nH]ccc6c5)nc43)CC2)c1	0.861 ± 0.099	0.896 ± 0.11	0.73 ± 0.14	0.761 ± 0.073
CCc1cccc(CC)c1NC(=O)N1Cc2[nH]nc(NC(=O)c3ccc(N4CCN(C)CC4)cc3)c2C1	0.891 ± 0.14	0.91 ± 0.12	0.701 ± 0.13	0.557 ± 0.075
COc1cccc2c1C(=O)c1c(O)c3c(c(O)c1C2=O)C[C@@](O)(C(C)=O)C[C@@H]3O[C@H]1C[C@H](N)[C@H](O)[C@H](C)O1 [Daunorubicin hydrochloride; Daunorubicin HCl]	0.839 ± 0.095	0.765 ± 0.056	0.133 ± 0.019	0.143 ± 0.021
NCC(=O)CCC(=O)O [Aminolevulinic acid hydrochloride; Aminolevulinic acid]	1.08 ± 0.17	0.985 ± 0.1	1.05 ± 0.12	0.981 ± 0.053
Cc1[nH]c(/C=C2\C(=O)Nc3ccc(S(=O)(=O)N(C)c4cccc(Cl)c4)cc32)c(C)c1C(=O)N1CCN(C)CC1	0.89 ± 0.053	0.887 ± 0.099	1.03 ± 0.01	1.03 ± 0.01
Cn1cnc2c(F)c(Nc3ccc(Br)cc3Cl)c(C(=O)NOCCO)cc21 [AZD6244(Selumetinib)]	0.401 ± 0.0087	0.592 ± 0.045	0.203 ± 0.028	0.34 ± 0.022
Nc1nc(N)c2nc(-c3cccc(O)c3)c(-c3cccc(O)c3)nc2n1	0.719 ± 0.028	0.683 ± 0.014	0.664 ± 0.14	0.776 ± 0.075
Nc1nc(Nc2ccc(S(N)(=O)=O)cc2)nn1C(=O)c1c(F)cccc1F	0.96 ± 0.1	0.927 ± 0.15	1.12 ± 0.067	1.07 ± 0.099
CC(=O)c1c(C)c2cnc(Nc3ccc(N4CCNCC4)cn3)nc2n(C2CCCC2)c1=O	0.89 ± 0.074	0.913 ± 0.063	0.903 ± 0.087	0.931 ± 0.064
CC(C)C[C@H](NC(=O)[C@H](Cc1ccccc1)NC(=O)c1cnccn1)B(O)O [Bortezomib]	0.00425 ± 0.0011	0.015 ± 0.0062	0.00234 ± 0.0024	0.00262 ± 0.0014
Cc1cc(C(C)Nc2ccccc2)c2nc(N3CCOCC3)cc(=O)n2c1 (stereo unspecified)	0.763 ± 0.083	0.782 ± 0.067	0.737 ± 0.093	0.8 ± 0.1
CNC(=O)c1ccc(C)c(-n2c(C)cc(OCc3ccc(F)cc3F)c(Br)c2=O)c1	1.15 ± 0.17	0.936 ± 0.17	1.29 ± 0.13	0.974 ± 0.085
Cc1c(NC(=O)OC[C@@H]2COCCN2)cn2ncnc(Nc3ccc4c(cnn4Cc4cccc(F)c4)c3)c12	0.806 ± 0.16	0.802 ± 0.081	0.56 ± 0.088	0.621 ± 0.052
CCC[C@H](NC(=O)/C(C#N)=C/c1cccc(Br)n1)c1ccccc1	0.926 ± 0.078	0.929 ± 0.044	0.973 ± 0.14	1.04 ± 0.065
Cn1c(Nc2ccc(C(F)(F)F)cc2)nc2cc(Oc3ccnc(-c4ncc(C(F)(F)F)[nH]4)c3)ccc21	0.826 ± 0.12	0.699 ± 0.17	0.427 ± 0.11	0.347 ± 0.037
COc1cc2c(Nc3ccc(NC(=O)c4ccccc4)cc3)ncnc2cc1OCCCN1CCOCC1	1.04 ± 0.053	0.992 ± 0.1	0.963 ± 0.07	0.9853 ± 0.0095
CCC1=C[C@@H]2CN(C1)Cc1c([nH]c3ccccc13)[C@@](C(=O)OC)(c1cc3c(cc1OC)N(C)[C@H]1[C@@](O)(C(=O)OC)[C@H](OC(C)=O)[C@]4(CC)C=CCN5CC[C@]31[C@@H]54)C2 [Vinorelbine tartrate]	0.403 ± 0.049	0.444 ± 0.021	0.376 ± 0.056	0.307 ± 0.025
O=C(NC[C@H](O)CO)c1ccncc1Nc1ccc(I)cc1F	0.247 ± 0.056	0.352 ± 0.0078	0.126 ± 0.019	0.159 ± 0.025
Cc1ccc(NC(=O)c2ccc(CN3CCN(C)CC3)cc2)cc1Nc1nc(-c2cccnc2)cs1 [Masitinib(AB1010)]	0.802 ± 0.1	0.761 ± 0.1	0.841 ± 0.11	0.979 ± 0.091
Cc1cc(C(=O)NOCCO)c(Nc2ccc(I)cc2F)n(C)c1=O	0.137 ± 0.0076	0.158 ± 0.004	0.0557 ± 0.021	0.0366 ± 0.01
Nc1cc(C(F)(F)F)c(-c2cc(N3CCOCC3)nc(N3CCOCC3)n2)cn1	0.85 ± 0.082	0.771 ± 0.058	0.664 ± 0.064	0.751 ± 0.052
Cc1cccc(-c2[nH]c(C(C)(C)C)nc2-c2ccc3nccnc3c2)n1	0.848 ± 0.048	0.828 ± 0.086	0.799 ± 0.036	0.887 ± 0.067
O=C1NC(=O)/C(=C/c2ccc3nccc(-c4ccncc4)c3c2)S1	0.83 ± 0.1	0.85 ± 0.088	0.747 ± 0.067	0.72 ± 0.029
CC(C)c1cnn2c(NCc3ccccc3)cc(NCCCCCCN)nc12 [BS-181 hydrochloride]	0.804 ± 0.083	0.821 ± 0.11	0.853 ± 0.063	0.895 ± 0.049
